# Assay results as given in PubChem BioAssay (NCATS).
# Values joined by “and” are separate entries in the source; they are usually repeats but may differ in a detail not shown here. Equal values may be shown once. Inconclusive results are not listed. Entries that show only a call come without a potency. Active and inactive are the calls of the source. Unless noted, calls follow the shape of the dose curve; as a rule, active = well fitted curve in the direction sought with a large enough effect; inconclusive = small, poorly fitted or top-dose-only effect, or another doubt; inactive = no such curve, though single readings can be large; an effect the other way counts as inactive or inconclusive.
# Tests used:
# [1] = molecular target: alpha-glucosidase (Oryza sativa, rice) (UniProt Q653V4); assay: Counterscreen for Glucocerebrosidase Inhibitors: qHTS Assay for Rice alpha-Glucosidase at pH 5.0 (AID 997)
# Method in brief: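 Endpoint fluorogenic assay at pH 5.0: compounds (0.7 nM to 77 uM) titrated against 4 nM rice enzyme and 400 uM 4-MU-alpha-glucoside for 20 min at room temperature; NaOH/glycine stop, read ex 365/em 440 nm, Hill-fitted AC50.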
# [2] = Validation of Assay for Modulators of Lamin A Splicing (AID 1459; active = well fitted curve in the direction sought with a large enough effect in the signal ratio; the % refers to the signal ratio;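 also: cells exposed to compound for two days before reading; ratio rise marks activators and ratio drop marks inhibitors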)
# Method in brief: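 Splicing correction is reported by an EGFP-containing lamin A minigene in stably transfected S3 HeLa cells, while DsRed2 controls for viability and nonspecific signal. Cells are exposed to compounds for 48 hrs before the GFP over RFP ratio is taken.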
# [3] = qHTS Assay for Lipid Storage Modulators (AID 1519; calls by dose curve); settings: Drosophila S3 cells, BODIPY lipid droplet/cell ratio, laser cytometry, cells loaded with oleic acid
# Method in brief: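 Cells seeded at 5,000 per well were treated with compounds over a concentration series and loaded with oleic acid (400 uM, as added). Lipid droplet fluorescence (488 nm excitation, 500-530 nm channel) was read by laser-scanning cytometry and normalized to 20 uM Triacsin C.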
# [4] = molecular target: DNA repair nuclease/redox regulator APEX1 (Homo sapiens) (UniProt P27695); assay: qHTS Validation Assay for Inhibitors of the Human Apurinic/apyrimidinic Endonuclease 1 (APE1) (AID 1705; also: potency is read from the fitted curve at half-maximal effect;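 as to activity change, negative = inhibition: TAMRA fluorescence gain over two minutes as APE1 cuts a quenched THF abasic duplex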)
# DNA repair nuclease/redox regulator APEX1 (Homo sapiens), sequence (P27695 whole entry, looked up): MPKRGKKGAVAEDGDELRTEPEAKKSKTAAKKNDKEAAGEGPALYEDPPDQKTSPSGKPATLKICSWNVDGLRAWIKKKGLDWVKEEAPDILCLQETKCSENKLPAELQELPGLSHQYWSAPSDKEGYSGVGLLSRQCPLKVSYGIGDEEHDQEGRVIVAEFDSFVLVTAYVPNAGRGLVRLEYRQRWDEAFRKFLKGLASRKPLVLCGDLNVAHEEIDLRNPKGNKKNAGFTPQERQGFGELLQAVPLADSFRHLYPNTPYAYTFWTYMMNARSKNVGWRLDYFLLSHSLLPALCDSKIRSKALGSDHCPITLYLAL
# Method in brief: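 Endonuclease activity of human APE1 is followed as dequenching when the enzyme incises a tetrahydrofuran abasic site in a short duplex labelled 5'-TAMRA/3'-BHQ-2 (50 nM final), after 15 min enzyme–compound preincubation at room temperature.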
# [5] = Counterscreen for APE1 Inhibitors: Fluorescent Dye Displacement Validation Assay (AID 1707)
# Method in brief: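 Reaction mixture of 250 nM Thiazole Orange and 50 nM double-stranded abasic-site DNA was dispensed, compounds were pin-transferred, and fluorescence was read at endpoint (480 nm ex, 540 nm em). Reduced fluorescence indicated dye displacement by DNA binding.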
# [6] = molecular target: Endonuclease 4 (Escherichia coli (strain K12)) (UniProt P0A6C1); assay: Counterscreen for APE1 Inhibitors: qHTS Validation Assay for Inhibitors of Endonuclease IV (AID 1708)
# Method in brief: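 The reaction buffer contained 50 mM Tris-HCl pH 7.5, 50 mM NaCl, 2 mM MgCl2, 1 mM DTT and 0.01% Tween-20. Incision of a 50 nM fluorophore/quencher THF substrate by 2 nM enzyme was measured kinetically.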
# [7] = qHTS for differential inhibitors of proliferation of Plasmodium falciparum line 7G8 (AID 1815);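 also: parasite growth measured after three days of incubation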; also: potency is read from the fitted curve at half-maximal effect
# [8] = qHTS for differential inhibitors of proliferation of Plasmodium falciparum line GB4 (AID 1816); settings: Potency: Plasmodium falciparum GB4 proliferation inhibition;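 also: parasite growth measured after 72 h incubation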; also: potency is read from the fitted curve at half-maximal effect
# [9] = qHTS for differential inhibitors of proliferation of Plasmodium falciparum line 3D7 (AID 1876); also: potency is read from the fitted curve at half-maximal effect
# [10] = measured here: cell count channel max response
# [11] = measured here: lipid channel max response
Structure (SMILES),outcome [1],outcome [2],"activity change, negative = inhibition ([3]; at 57.5 µM (top of the series))","max response [3, 10]","max response [3, 11]",Potency [4],Potency [5],Potency [6],Potency [7],Potency [8],Potency [9],"activity change, negative = inhibition ([3]; at 25.7 µM (top of the series))"
O=C(O)C1=CCCNC1,inactive,inactive,5.3% (inactive) and 2.39% (inactive) and 0.0791% (inactive),11.8% and 11.1% and -5.85%,19.5% and 15.3% and -4.32%,inactive,inactive,inactive,inactive,inactive,inactive,
Oc1ccc(Cn2cc[nH]c2=S)cc1,inactive,inactive,-3.19% (inactive),-28.3%,-29.9%,inactive,inactive,inactive,inactive,inactive,inactive,
C=C(C)C1CC=C(C(=O)O)CC1 (configuration not stated),,inactive,0.974% (inactive) and 1.72% (inactive),16.2% and 48.1%,18.4% and 48.7%,inactive,inactive,inactive,inactive,inactive,inactive,
NC(N)=[N+]1CCc2ccccc2C1,inactive,inactive,1.3% (inactive),6.74%,-12.8%,inactive,inactive,inactive,inactive,inactive,inactive,
Cc1ccc([N+](=O)[O-])cc1S(=O)(=O)N(C)C,inactive,inactive,-0.817% (inactive) and -0.0593% (inactive),1.19% and 66.8%,0.358% and 67%,inactive,inactive,inactive,inactive,inactive,inactive,
CN[C@H](CC(=O)O)C(=O)O,inactive,inactive,3.39% (inactive),12.1%,14.4%,inactive,inactive,inactive,inactive,inactive,inactive,
N[C@@H](CCCC(=O)O)C(=O)O,,inactive,0.27% (inactive),-26.7%,-26.8%,inactive,inactive,inactive,inactive,inactive,inactive,
O=C(O)c1cccnc1C(=O)O,inactive,inactive,1.68% (inactive),9.96%,12.5%,inactive,inactive,inactive,inactive,inactive,inactive,
CCSC(=N)N,inactive,inactive,3.43% (inactive) and 3.42% (inactive) and 1.1% (inactive),11.3% and -10.8% and -6.69%,15.2% and -3.11% and -5.48%,inactive,inactive,inactive,inactive,inactive,inactive,
CC(=O)NCCc1c[nH]c2ccc(O)cc12,inactive,inactive,10.9% (inactive),15.4%,28.6%,inactive,inactive,inactive,inactive,inactive,inactive,
O=c1[nH]ccc2c(O)cccc12,inactive,inactive,1.52% (inactive),-28%,-29.5%,inactive,inactive,inactive,inactive,inactive,inactive,
CC(=O)O[C@H]1CC2(C)[C@@H](C[C@@H](O)[C@H]3[C@@]4(C)CC[C@@H](O)[C@@H](C)[C@@H]4CC[C@@]32C)C1=C(CCC=C(C)C)C(=O)O (some centres not stated),,inactive,0.469% (inactive),-5.46%,-5.43%,39.8 µM (active),inactive,inactive,8.91 µM (active),,,
NC(C(=O)N[C@@H]1C(=O)N2C(C(=O)O)=C(Cl)CS[C@H]12)c1ccccc1 (some centres not stated),,inactive,-2.36% (inactive),-29.4%,-32.3%,inactive,inactive,inactive,inactive,inactive,inactive,
COc1cc(CC(=O)O)ccc1O,inactive,inactive,-0.731% (inactive),56.6%,57.3%,inactive,inactive,inactive,inactive,inactive,inactive,
O=C(O)c1ccccc1Nc1ccccc1,inactive,inactive,7.05% (inactive) and 0.0171% (inactive),2.57% and -16.2%,11.5% and -17.1%,inactive,inactive,inactive,inactive,inactive,inactive,
C[C@H](O)C(=O)C1=Nc2c(nc(N)[nH]c2=O)NC1,inactive,inactive,3.44% (inactive),8.97%,8.64%,inactive,inactive,inactive,inactive,inactive,inactive,
COc1ccccc1N1CCN(CCCCNC(=O)c2ccc3ccccc3c2)CC1,inactive,inactive,,1.63%,1.88%,inactive,inactive,inactive,7.08 µM (active),10 µM (active),2 µM (active),0.195% (inactive)
Cc1nc(N=Nc2ccc(S(=O)(=O)O)cc2S(=O)(=O)O)c(COP(=O)(O)O)c(C=O)c1O,inactive,inactive,0.0773% (inactive) and 2.25% (inactive),-1.61% and 6.03%,-3.14% and 17.5%,inactive,inactive,inactive,inactive,inactive,inactive,
